Data taken from PubChem BioAssay AID1259421 (Broad Institute, 2018).
Where “and” joins values, the source holds several entries; their conditions need not be identical. Identical values can stand only once. Hit rate of the full screen: of about 6,400 compounds, about 610 (9.5%) were called active. No stated cut-off is given here; in the data, active means activity change below about -70%; inconclusive means no clear call, values can overlap the other calls; inactive means above that. Only a selection was taken, and actives are over-represented in it overall. Some structures have more than one record in an assay (separate samples or runs), and their calls can disagree.

assay: Toxoplasma gondii ME49Luc growth in HeLa cells, luciferase, no IFN-y, primary screen (AID 1259421); details: T. gondii ME49Luc in HeLa, 72 h, stronger effect = lower value, concentration not given here

SMILES	activity change, negative = inhibition
CC(C)(O)[C@H]1CC[C@@](C)([C@H]2[C@@H](O)C[C@@]3(C)[C@@H]4C[C@H](O[C@@H]5O[C@H](CO)[C@@H](O)[C@H](O)[C@H]5O)[C@H]5C(C)(C)[C@@H](O[C@@H]6OC[C@@H](O)[C@H](O)[C@H]6O)CC[C@@]56C[C@@]46CC[C@]23C)O1	3% (inactive)
COC(=O)N(C)c1c(N)nc(-c2nn(Cc3ccccc3F)c3ncccc23)nc1N	2.65% (inactive)
CCOc1ccc(Cc2cc([C@@H]3O[C@H](CO)[C@@H](O)[C@H](O)[C@H]3O)ccc2Cl)cc1	4.88% (inactive) and 10.3% (inactive)
CCC[C@H](NC(=O)/C(C#N)=C/c1cccc(Br)n1)c1ccccc1	-77% (active)
Cc1cccc(/C=N/Nc2cc(N3CCOCC3)nc(OCCc3ccccn3)n2)c1	-83.9% (active)
COC(=O)c1cc(OC)c2c(c1-c1c(C(=O)OC)cc(OC)c3c1OCO3)OCO2	11.4% (inactive)
CC(C)C1CCC(C(=O)N[C@@H](Cc2ccccc2)C(=O)O)CC1 (stereo not given in full)	-3.8% (inactive)
COc1cc(O)c(C(=O)c2ccccc2)cc1O	6.03% (inactive)
CC(=O)NCCC(=O)N[C@@H](Cc1cnc[nH]1)C(=O)O	3.95% (inactive)
COc1cc(N2CCC(N3CCN(C)CC3)CC2)ccc1Nc1ncnc(Nc2ccccc2S(=O)(=O)C(C)C)n1	-35.3% (inactive)
COc1ccc2cc(-c3cc(-c4cc(Cl)cc(Cl)c4)nn3[C@@H](C)c3ccc(C(=O)NCCC(=O)O)cc3)ccc2c1	-64.1% (inactive)
CCCCC(F)(F)C(=O)CC[C@H]1[C@H](O)CC(=O)[C@@H]1CCCCCCC(=O)O	34.9% (inactive) and 7.68% (inactive)
C=CC(=O)Nc1ccccc1	-0.419% (inactive)
N[C@@H]1CCCCN(c2c(F)cc3c(=O)c(C(=O)O)cn(C4CC4)c3c2Cl)C1	4.72% (inactive)
FC(F)(F)c1cc(CO[C@H]2CCCN[C@H]2c2ccccc2)cc(C(F)(F)F)c1	-9.54% (inactive) and -89.9% (active)
CC1(C)CC1C(=O)N/C(=C\CCCCSCC(N)C(=O)O)C(=O)O (stereo not given)	8.4% (inactive)
CNC(=O)c1ccc2cc([C@]3(O)CCn4cncc43)ccc2c1	9.56% (inactive)
COc1ccc(-c2ccc3ncc4c(c3c2)n(-c2ccc(N3CCNCC3)c(C(F)(F)F)c2)c(=O)n4C)cn1	-88.5% (active)
CC(=O)O[C@]1(C(C)=O)CCC2C3C=C(C)C4=CC(=O)CC[C@]4(C)C3CC[C@@]21C (stereo not given in full)	9.66% (inactive)
CC(C)=CCC/C(C)=C/COc1ccc2ccc(=O)oc2c1	17.8% (inactive)
O=C(O)[C@H]1CN(CCCP(=O)(O)O)CCN1	4.53% (inactive)
Oc1ccc2c(c1)OCC1(O)Cc3cc(O)c(O)cc3C21 (stereo not given)	-0.693% (inactive)
CC(=O)N[C@@H](Cc1ccccc1)C(=O)O	16.5% (inactive)
Cc1ccc(NC(=O)c2cccc(C(C)(C)C#N)c2)cc1Nc1ccc2ncn(C)c(=O)c2c1	-3.87% (inactive)
NC(N)=NCCN1CCCCCCC1	8.88% (inactive)

SMILES	activity change, negative = inhibition
CS(=O)(=O)c1ccc(-c2nc(-c3ccc(F)cc3)c(-c3ccncc3)[nH]2)cc1	-5.72% (inactive)
COc1cc2c(cc1OC)CN(CCc1ccc(NC(=O)c3cc(OC)c(OC)cc3NC(=O)c3cnc4ccccc4c3)cc1)CC2	1.38% (inactive)
COC(=O)[C@@]1(C)CCC[C@]2(C)c3ccc(O)c(C(C)C)c3CCC12 (stereo not given in full)	-72.7% (active)
COc1ccc(-c2noc(CC(=O)O)c2-c2ccc(OC)cc2)cc1	7.28% (inactive)
CC(C)C(=O)Nc1ccc([N+](=O)[O-])c(C(F)(F)F)c1	12.9% (inactive)
CCOC(=O)c1cc(C#N)c(N2CCC(C(=O)NS(=O)(=O)Cc3ccccc3)CC2)nc1C	13.4% (inactive)
CC(=O)c1c(O)cc(O)cc1O	6.7% (inactive)
O=C(NCCCl)N(CCCl)[NH2+][O-]	-12% (inactive)
COc1cc(OC)c2c(c1)OC(c1ccccc1)CC2=O (stereo not given)	34.9% (inactive)
NCCNS(=O)(=O)c1cccc2cnccc12	1.67% (inactive)
O=C(O)CSc1nnc(Br)n1-c1ccc(C2CC2)c2ccccc12	0.38% (inactive)
NS(=O)(=O)c1cc2c(cc1Cl)NC=NS2(=O)=O	-6.64% (inactive) and 2.69% (inactive)
CCCCC/C=C\C/C=C\CCCCCCCC(=O)NCCCC(=O)O	8.14% (inactive)
COc1cc(N2CCC(N)CC2)ccc1Nc1ncc(Cl)c(-c2c[nH]c3ccccc23)n1	-81% (active)
C=CCNC1=C2C[C@@H](C)C[C@H](OC)[C@H](O)[C@@H](C)/C=C(\C)[C@H](OC(N)=O)[C@@H](OC)/C=C\C=C(/C)C(=O)NC(=CC1=O)C2=O	-56% (inactive)
CCCCCCCCN=c1ccn(CCCCCCCCCCn2ccc(=NCCCCCCCC)cc2)cc1	-74.7% (active)
N#CC[C@H](C1CCCC1)n1cc(-c2ncnc3[nH]ccc23)cn1	27.9% (inactive) and 17.6% (inactive)
N[C@@H](CSCCCO)C(=O)O	9.56% (inactive) and 5.2% (inactive)
Cc1ccc(C(=O)Nc2ccc(CN3CCN(C)CC3)c(C(F)(F)F)c2)cc1C#Cc1cnc2[nH]ncc2c1	-89.3% (active)
O=[Si]=O	10.7% (inactive)
CN1CC[C@H](c2c(O)cc(O)c3c(=O)cc(-c4ccccc4Cl)oc23)[C@H](O)C1	-83.7% (active)
CC(=O)O[C@@H]1CC[C@@]2(C)C(C[C@@H](OC(C)=O)[C@@]3(C)C4=CC(=O)O[C@@H](c5ccoc5)[C@]4(C)CCC23)C1(C)C (stereo not given in full)	12.5% (inactive)
CN(C)C1C(=O)C(C(N)=O)C(=O)C2(O)C(=O)C3C(=O)c4c(O)ccc(Cl)c4C(O)C3CC12 (stereo not given)	321% (inactive)
O=Nc1c(-c2c(O)[nH]c3cc(Br)ccc23)[nH]c2ccccc12	-87.9% (active)
C[C@@]1(O)[C@H](O)[C@@H](CO)O[C@H]1n1cnc2c(NC3CCCC3)nc(Cl)nc21	14.8% (inactive)
